# Measurements reported in PubChem BioAssay AID686978 (National Center for Advancing Translational Sciences (NCATS), 2013).
# The whole screen tested about 420,000 compounds, of which about 64,000 (15%) were called active. Not shown: some 27% with an inconclusive outcome. Calls follow the shape of the dose curve; as a rule, active = well fitted inhibition curve with a large enough effect; inconclusive = small, poorly fitted or top-dose-only effect; inactive = flat fitted curve, though single readings scatter. Only a sample is shown. Entries that show only a call come without a potency.
# Test: qHTS for Inhibitors of human tyrosyl-DNA phosphodiesterase 1 (TDP1): qHTS in cells in absence of CPT; also: nearly all actives have a fitted effect of over 55% in size
# Conditions: DT40 Tdp1-/- hTDP1 cells, no CPT, ATP luminescence, 48 h; activity change, negative = growth inhibition: at 46.2 µM (top of the series)
# In short: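 Compound effects on proliferation are scored in DT40 Tdp1-/-;hTDP1 cells in the absence of CPT. ATP levels (CellTiter-Glo luminescence) are recorded after a ≥48 hr, 37 °C incubation.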
# Potency is read from the fitted curve at half-maximal effect.
row,SMILES,Potency
1,CN1CCCN(S(=O)(=O)c2ccc3c(c2)OCCO3)CC1,inactive
2,CCOc1ccc(S(=O)(=O)Nc2ccncc2)c(C)c1C,inactive
3,CC(=NNC(=O)c1ccc2nc[nH]c2c1)c1ccc(Br)cc1,inactive
4,CCOC(=O)N1CCN(C(=O)COC(=O)c2cccc(S(C)(=O)=O)c2)CC1,inactive
5,Cc1cc(C)c(C)c(S(=O)(=O)Nc2cccnc2)c1C,inactive
6,CCOC(=O)[C@]12CCC=C1N(Cc1ccco1)C(=O)[C@H](CC(=O)N1CCSCC1)C2,inactive
7,COc1ccc(CN2CN(C(C)C)CSC2=S)cc1,3.26 µM (active)
8,O=C(Nc1ccc(C2CC2(Cl)Cl)cc1)c1cccc([N+](=O)[O-])c1 (stereo not drawn),18.4 µM (active)
9,CC(C)NC(=O)NC(=O)COC(=O)c1ccc(NC(=O)CC#N)cc1,inactive
10,COc1cc(NC(=O)Cn2c(=O)n(Cc3ccco3)c(=O)c3oc4ccccc4c32)cc(OC)c1,inactive
11,S=C(NC1CCCCC1)NN1CCOCC1,inactive
12,CCCN(C/C=C\I)[C@@H]1CCc2cccc(O)c2C1,21.1 µM (active)
13,CC1(C(=O)NS(=O)(=O)c2ccc(Cl)cc2)CCN1C(=O)CC1CCCC1 (stereo not drawn),inactive
14,Cc1cccc(C=CC(=O)c2ccc(Cl)cc2)c1,13 µM (active)
15,COCc1c(C(=O)OCC(=O)Nc2ccc(OC(F)F)cc2)oc2ccccc12,inactive
16,Cc1cc(C)n(-c2ccc(Cl)c(C(=O)O)n2)n1,inactive
17,Cc1ccc(Cn2c(C)c3cnn(CC(=O)NCCN4CCOCC4)c(=O)c3c2C)cc1,inactive
18,CCOC(=O)C1=C(c2ccccc2)N=C2SCC(=O)N2C1c1ccc(O)c(OC)c1 (stereo not drawn),inactive
19,Cc1nnc(SCc2cc(=O)c3cc(F)ccc3[nH]2)n1C,inactive
20,COc1ccc(-c2cn(-c3ccc(C)cc3)c(=O)n2CC(=O)Nc2ccc(OC)c(OC)c2)cc1,inactive
21,Cc1ccc(C(=O)O)c(NC=O)c1OCc1ccccc1,inactive
22,Cc1cc(C(=O)OCC(=O)NCc2ccco2)c(C)n1-c1ccccc1,2.06 µM (active)
23,O=C(N/N=C/c1ccc2c(c1)OCO2)c1ccc(Cn2cc([N+](=O)[O-])cn2)o1,inactive
24,O=C(c1cnccn1)N1CCN(S(=O)(=O)c2cccc(Cl)c2)CC1,inactive
25,COC(=O)CNC(=O)c1ccc(OC2CCN(C(=O)C3CC3)CC2)cc1,inactive
26,COC(=O)Cc1nc2c(N)nc(N)nc2[nH]c1=O,inactive

row,SMILES,Potency
1,CCCCn1c(N)c(N(CCC(C)C)C(=O)CC2OC(=O)c3ccccc32)c(=O)[nH]c1=O (stereo not drawn),inactive
2,CN1CCN(C(CNC(=O)c2ccccc2F)c2ccc3c(c2)OCO3)CC1 (stereo not drawn),inactive
3,CNC(=O)COc1ccc(S(=O)(=O)Nc2ccccc2)cc1,inactive
4,CCCCc1nn2c(=O)cc(COC(=O)c3ccc(NC(=O)c4ccccc4C)cc3)nc2s1,14.6 µM (active)
5,CCOC(=O)N1CCN(C(=O)CNC(=O)Cc2ccc(Cl)cc2)CC1,inactive
6,O=C(CCNC(=O)c1ccccc1Cl)NN=Cc1ccco1,inactive
7,Cc1cc(C)cc(NS(=O)(=O)Cc2ccccc2)c1,inactive
8,COc1cccc(OCCCN2CCCCCC2)c1,inactive
9,Cc1ccc(SCC(=O)c2sc(-c3ccccc3)nc2C)cc1,inactive
10,O=C(O[C@H]1[C@H](Cc2ccccc2)NS(=O)(=O)[C@H]2C[C@@H]3C=C[C@]12O3)c1ccc([N+](=O)[O-])cc1,inactive
11,Cc1ccc(S(=O)(=O)NC2(C(F)(F)F)NC(=O)N(CCc3ccccc3)C2=O)cc1 (stereo not drawn),inactive
12,COc1cc2c(cc1OC)C(c1ccncc1)CC(=O)N2 (stereo not drawn),inactive
13,CCOCCCNC(=S)Nc1ccc2nc(N3CCN(CC)CC3)cc(C)c2c1,inactive
14,Cc1ccnc(Nc2nc3ccccc3s2)n1,inactive
15,COCCNC(=O)c1ccc(N2CCC3(CC2)OCCO3)c([N+](=O)[O-])c1,inactive
16,CC(C)Cn1c(N2CCN(C(=O)/C=C/c3ccccc3)CC2)nc2ccccc21,9.2 µM (active)
17,CC(=O)CCS(=O)(=O)c1ccc(C)c(C)c1,29.1 µM (active)
18,CC(=O)Nc1ccc(S(=O)(=O)N2CCC(N(C)CCC(C)C)CC2)cc1,inactive
19,Cc1ccc(O)c(CCc2ccccc2)n1,inactive
20,CSc1ccccc1NC(=O)CN(C)CC(=O)Nc1cccc(Br)c1,23.1 µM (active)
21,COc1ccc(Cc2nnc(SCC(=O)c3cccc([N+](=O)[O-])c3)n2C)cc1,inactive
22,c1ccc(CNc2ncncc2-c2cccnc2)cc1,inactive
23,Cc1cc(O)c(Sc2ccccc2)c(=O)o1,inactive
24,CCC(C)(C)NC(=O)/C=C/c1cc(OC)c(OC)c(S(=O)(=O)N2CCc3ccccc32)c1,inactive
25,O=[N+]([O-])c1cc(Br)c(O)c(/C=N/Nc2nc3ccccc3s2)c1,18.4 µM (active)
26,COc1cccc(CNS(=O)(=O)c2cc3c(cc2C)n(C)c(=O)c(=O)n3C)c1,inactive

row,SMILES,Potency
1,CC1CCN(C(=O)c2ccc(CSc3ccc(Cl)cc3)cc2)CC1,16.4 µM (active)
2,O=C(c1cn(CC2CCCN(Cc3cc4ccccc4s3)C2)nn1)N1CCCC1 (stereo not drawn),inactive
3,Cc1ccc(-c2csc(-c3cc(C)on3)n2)cc1,inactive
4,O=C1NC[C@@H](CCCCN2CCN(CCc3ccc(O)cc3)C(=O)C2=O)N(CC2CCCCC2)C1=O,inactive
5,COc1ccc(CC(=O)OC(C)C(=O)Nc2ccc(S(N)(=O)=O)cc2)cc1 (stereo not drawn),inactive
6,Cn1c(N)c(C(=O)COC(=O)COc2ccc(Cl)cc2)c(=O)n(C)c1=O,inactive
7,O=c1cc(CSc2ccccn2)nc(N2CCN(c3ccccc3)CC2)[nH]1,inactive
8,CC(C)n1c(SCC(=O)Nc2ccccc2N2CCCCC2)nc2c1c(=O)n(C)c(=O)n2C,23.1 µM (active)
9,Nc1ccc(Oc2ccc(Cl)cc2)cc1,inactive
10,Cc1cc(NC(=O)CSc2nccn2-c2ccc([N+](=O)[O-])cc2)no1,inactive
11,CO[C@@H]1[C@@H](OC(N)=O)[C@@H](O)C(Oc2ccc3c(O)c(NC(=O)c4ccc(O)c(CC=C(C)C)c4)c(=O)oc3c2C)OC1(C)C (stereo partly drawn),inactive
12,O=C(NCC1CCCO1)c1cc2c(s1)CCCC2 (stereo not drawn),inactive
13,CCN(C(=O)COC(=O)c1sccc1C)c1c(N)n(Cc2ccccc2)c(=O)[nH]c1=O,inactive
14,Cc1ccc(N2C(=O)C(CC(=O)Nc3cccc(F)c3)N(CCc3ccncc3)C2=O)cc1 (stereo not drawn),inactive
15,CCCCC(=O)N(c1ccc(OC)cc1)C1C=CS(=O)(=O)C1 (stereo not drawn),inactive
16,Cc1ccc(S(=O)(=O)CCC(=O)Nc2nnc(CC(C)C)s2)cc1,16.4 µM (active)
17,COc1ccc(C(C)=O)cc1CSc1nc2nc(C)cc(C)n2n1,inactive
18,CCOc1ccccc1-n1c(SCC(=O)NCc2ccco2)nnc1-c1ccncc1,inactive
19,CCOC(=O)c1c(C)oc2nc(C)nc(N3CCN(c4ccc(OC)cc4)CC3)c12,8.2 µM (active)
20,O=C(/C=C/c1cc2c(cc1Br)OCO2)NCc1ccc(Cl)cc1,inactive
21,CC1=C(N2CCN(c3ncccn3)CC2)CCC1=O,inactive
22,CNC(=O)c1sc(Nc2ccc(OCc3ccccc3)cc2)nc1C,13 µM (active)
23,Cn1c(=O)oc2cc(S(=O)(=O)NCCC(=O)NCc3ccccc3Cl)ccc21,inactive
24,CC(C)CN1C(=O)CN(S(C)(=O)=O)CC1(C)C(=O)NCc1ccccc1 (stereo not drawn),inactive
25,CCC(C)c1ccccc1N1CC(C(=O)N2CCN(S(=O)(=O)c3ccc(F)cc3)CC2)CC1=O (stereo not drawn),inactive
26,O=C1CC(c2ccccc2)CC(O)=C1C=NCCN1CCOCC1 (stereo not drawn),inactive

row,SMILES,Potency
1,CCc1ccc[n+](-c2nc([O-])sc2C=O)c1,inactive
2,COc1ccc(CC(=O)NC(C)CCc2ccccc2)cc1 (stereo not drawn),inactive
3,Cc1ccc(S(=O)(=O)N(Cc2nc(-c3ccc(Cl)cc3)no2)C2CCCCC2)cc1,16.4 µM (active)
4,CSCCC(NC(=O)COc1ccccc1)C(=O)OCCOc1ccc(F)cc1 (stereo not drawn),inactive
5,Cn1c(=O)cc(SCC(=O)N2CCN(C(=O)c3ccco3)CC2)c2ccccc21,inactive
6,CCOC(=O)C1=C(c2ccc(OC)cc2)C(=O)c2ccccc2C1=O,1.46 µM (active)
7,CC(C)(C)CN1C(=O)C(=O)NC[C@H]1Cc1cccc2ccccc12,inactive
8,CN(C(=O)COC(=O)c1ccc(Br)o1)c1c(N)n(Cc2ccccc2)c(=O)[nH]c1=O,inactive
9,CS(=O)(=O)N1CCc2cc(C(=O)Nc3ccccc3Br)ccc21,inactive
10,O=C(COc1ccccc1F)Nc1ccc(C(=O)OCc2cc(=O)n3nc(C4CC4)sc3n2)cc1,inactive
11,Cc1ccc(-c2nc(C)sc2CC(=O)O)cc1,inactive
12,CC1CN(c2cc(=O)n(Cc3ccc(F)cc3)c(=O)[nH]2)CC(C)O1 (stereo not drawn),inactive
13,CCOc1cc(N2CCOCC2)c(OCC)cc1NC(=O)c1cc(C)nc2ccccc12,14.6 µM (active)
14,CN(CC(=O)O)C(=O)c1ccccc1,inactive
15,Nc1nc(SCC(=O)Nc2cc(C(F)(F)F)ccc2Cl)[nH]c(=O)c1NC(=O)c1ccco1,inactive
16,O=C(COC(=O)CNS(=O)(=O)c1ccc(F)c(F)c1F)NC1CCCC1,inactive
17,O=C(CN1C(=O)NC2(CCCC2)C1=O)Nc1ccc(F)c(F)c1F,inactive
18,Cc1ccc(-c2csc(NNC(=O)c3ccccc3)n2)cc1,5.17 µM (active)
19,Fc1cccc(CSc2nnc3ccc(-c4ccncc4)nn23)c1,inactive
20,CO[C@H]1[C@@H](O)[C@H](N)[C@@H](O[C@H]2O[C@H]([C@H](C)N)CC[C@H]2N)[C@H](O)[C@@H]1N(C)C(=O)CN,inactive
21,COc1ccc(-n2c(C)nn(CC3CC3)c2=O)cc1,inactive
22,Cc1csc(OCC(=O)Nc2ccc(C)c(C)c2)n1,inactive
23,C=CCN1C(=NC(=O)COc2ccccc2)SC2CS(=O)(=O)CC21 (stereo not drawn),inactive
24,OC[C@H]1O[C@@H](c2nc(-c3nc(-c4ccc(F)cc4)no3)cs2)[C@H](O)[C@@H](O)[C@H]1O,inactive
25,CCC(=O)Nc1nnc(S(=O)(=O)N(CC(C)C)c2ccccc2)s1,inactive
